Where “and” joins values, the source holds several entries; their conditions need not be identical. Identical values can stand only once. Compounds without any hit were thinned out: in the full panel of roughly 79,000, 15% have a hit. Cut-off read from the data, not from the text of the source: active = growth inhibition above about 70%; inactive = the rest.
Experiments:
[1] = NCI Yeast Anticancer Drug Screen. Data for the rad50 strain (AID 155);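 note: 0% = growth of vehicle-only cultures of the same strain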; conditions: S. cerevisiae rad50 strain growth inhibition; at 50.0 µM; stronger effect = higher value
Summary of the method: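 DNA repair mutant yeast, compound exposure, growth read-out; inhibition is taken relative to vehicle.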

[2] = NCI Yeast Anticancer Drug Screen. Data for the mec2-1 strain (AID 157); conditions: S. cerevisiae mec2-1 strain, at 50.0 µM, stronger effect = higher value
Summary of the method: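 Compounds were applied to mec2-1 yeast cells. Their growth was then compared with that of vehicle-treated cultures to give growth inhibition.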

[3] = NCI Yeast Anticancer Drug Screen. Data for the sgs1 mgt1 strain (AID 161);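 note: 0% = growth of cultures given vehicle only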; conditions: S. cerevisiae sgs1 mgt1 strain, at 50.0 µM, stronger effect = higher value
Summary of the method: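 Yeast cells carrying a defined DNA-repair defect were exposed to test compounds. Growth inhibition was measured relative to vehicle-treated controls.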

[4] = NCI Yeast Anticancer Drug Screen. Data for the cln2 rad14 strain (AID 165);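 note: 0% = growth equal to vehicle treated cultures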; conditions: S. cerevisiae cln2 rad14 strain, at 50.0 µM, stronger effect = higher value
Summary of the method: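 Strain: cln2 rad14 yeast, altered in cell cycle control and DNA damage repair. Read-out: growth inhibition vs vehicle.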

[5] = NCI Yeast Anticancer Drug Screen. Data for the bub3 strain (AID 167); conditions: S. cerevisiae bub3 mutant strain, at 50.0 µM, stronger effect = higher value
Summary of the method: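 In this screen, a yeast mutant lacking normal mitotic checkpoint function is challenged with compound. Relative growth versus vehicle gives the inhibition value.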

[6] = NCI Yeast Anticancer Drug Screen. Data for the mlh1 rad18 strain (AID 175); conditions: S. cerevisiae mlh1 rad18 strain growth inhibition; at 50.0 µM; stronger effect = higher value
Summary of the method: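 A repair-deficient yeast strain is exposed to test compound, and growth is scored relative to vehicle-treated controls.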

Measured: growth inhibition

CC1C2C=CC(C2)C1C(=O)O (stereo unspecified)
inactive: [1] 5.15% and 13.9% | [2] 28.8% and 5.1% | [3] -0.05% and 5.85% | [4] -42% and 9.65% | [5] 7.8% and -1.95% | [6] 7.1% and 11.2%

NC(=O)c1nnn(Cc2ccccc2)c1N
inactive: [1] 5.55% and 31.2% | [2] 5.6% and -1.5% | [3] -3.05% and -4.65% | [4] -4.65% and -1.95% | [5] 6.9% and -5.2% | [6] 9.6% and 3.3%

CC(=O)c1c(-c2cccc3ccccc23)c(C#N)c(=S)n(C2OC(CO)C(O)C(O)C2O)c1-c1ccccc1 (stereo unspecified)
inactive: [1] 21.2% and 31.6% | [2] 17.9% and -8.45% | [3] 42.1% and 34.2% | [4] 25.7% and 23.8% | [5] 34.9% and 12.3% | [6] 21.6% and 24.7%

CCC(C(=O)O)c1ccccc1 (stereo unspecified)
inactive: [1] 10.7% and 12.6% | [2] 5.4% and 3.95% | [3] 9.4% and 1.25% | [4] -12.2% and -29.8% | [5] -19.6% and -1.9% | [6] 22.4% and 2.4%

CC(C)(C)OC(=O)C1CCON1C1OC(C(O)CO)C2OC(C)(C)OC21 (stereo unspecified)
inactive: [1] -3.45% and 48.1% | [2] 7.85% and 43% | [3] 2.4% and 57.9% | [4] -8.25% and 19% | [5] 13.2% and 38.5% | [6] 10.8% and 59.4%

Nc1cccc2cc(S(=O)(=O)O)ccc12
inactive: [1] 10.6% and -6.9% | [2] 22.9% and -9.85% | [3] -24.9% and -1.25% | [4] -2.75% and -50.2% | [5] -1.65% and -11.9% | [6] -5.5% and -35.7%

COc1ccc(COC(=O)NCC(=O)NC(C)C(=O)NC(Cc2ccccc2)C(=O)OCc2ccccc2)cc1 (stereo unspecified)
inactive: [1] -6.5% and 3.15% | [2] -10.4% and -13.6% | [3] -14.9% and -1.9% | [4] -21.1% and -17.6% | [5] -0.7% and 1.65% | [6] 4.25% and 6.25%

COC1OC(COC(=O)NCCCCC(=O)C(F)(F)C(F)(F)C(F)(F)C(F)(F)C(F)(F)C(F)(F)C(F)(F)F)C(O)C(O)C1O (stereo unspecified)
inactive: [1] -34.9% and -29.9% | [2] -22.2% and -30.1% | [3] -10% and -11.4% | [4] -2.5% and -8.2% | [5] -18.4% and -26.4% | [6] -2.9% and -3.6%

COC(=O)c1ccc(O)cc1
inactive: [1] 27.3% and 4.9% | [2] 14.6% and 25.4% | [3] 13.8% and 12.4% | [4] 3.9% and 14.8% | [5] -11.6% and -4.5% | [6] 8.9% and -0.35%

CCCCNC(=S)S
inactive: [1] -1.1% and -33.5% | [2] -19.8% and -30.9% | [3] 0.65% and -20.4% | [4] -7.65% and -14.2% | [5] 11% and -23.7% | [6] -6.9% and -22.5%

CC(CCC(C)C(=O)O)C(=O)O (stereo unspecified)
inactive: [1] -10.1% and 40.4% | [2] -12.8% and 9.8% | [3] -2.05% and 15.4% | [4] 12.2% and 13% | [5] -15.1% and 22.6% | [6] -0.25% and 27.9%

O=C(NNC(=S)NC1OC(CO)C(O)C(O)C1O)c1cccc(C(=O)NNC(=S)NC2OC(CO)C(O)C(O)C2O)n1 (stereo unspecified)
inactive: [1] 1.45% | [2] 19.9% and -22.6% | [3] 31.4% and 25.2% | [4] 21.4% and 7.8% | [5] 17.1% and 8.4% | [6] 27.4% and 14.9%

O=C(O)/C=C/C(=O)Nc1ccccc1
inactive: [1] -4.8% and -26.8% | [2] -18.7% and -22% | [3] -11.8% and -14.3% | [4] 0.25% and -30.4% | [5] -2.8% and -10.2% | [6] 4.15% and -1.65%

CC(=O)OCC(OC(C)=O)C(OC(C)=O)C(OC(C)=O)C(C=NN(C(C)=O)S(=O)(=O)c1ccc(/C=C2\NC(=O)NC2=O)cc1)OC(C)=O (stereo unspecified)
inactive: [1] 2.7% and 15.3% | [2] 13.4% and 0.65% | [3] 26.6% and 11.7% | [4] 24.1% and 30.6% | [5] -5.25% and 7.15% | [6] 25.8% and 18.2%

CCOC(=O)C(OC1OC(C(=O)OC)C(OC(C)=O)C(OC(C)=O)C1OC(C)=O)c1ccccc1 (stereo unspecified)
inactive: [1] -10.2% and -20.9% | [2] -5.7% and -8.3% | [3] -13.2% and -11.8% | [4] 0.5% and -29.8% | [5] -6.85% and -17.8% | [6] -33.1% and -35.5%

Nc1nc2nccnc2c(=O)[nH]1
inactive: [1] -10.2% and 6.15% | [2] 47% and -1.65% | [3] 1.55% and -5.7% | [4] -18.6% and -0.35% | [5] -24.9% and 1.45% | [6] -15.2% and -0.8%

COC(=O)C(Cc1ccccc1)NC(=O)C(CNC(=O)OCc1ccccc1)C(=O)OCc1ccccc1 (stereo unspecified)
inactive: [1] 16.2% and -13.2% | [2] -5.6% and -6.65% | [3] -1.9% and -8.85% | [4] 0.65% and -3.55% | [5] -3.5% and -20.5% | [6] -11.1% and -10.2%

CC1OC(n2cnc3c(N)ncnc32)C(O)C1O (stereo unspecified)
inactive: [1] -3.75% and 14.4% | [2] 8.1% and -3.35% | [3] 2.5% and -12.4% | [4] -53.2% and 5.3% | [5] 0.85% and -1% | [6] -0.4% and -13.8%

CC1(C)OCC(C2OC(C)(C)OC2C2OC(O)C=CC2=O)O1 (stereo unspecified)
inactive: [1] 19.8% and 18.5% | [2] 18.9% and 2.1% | [3] 24.6% and 6.5% | [4] 9.05% and -4.9% | [5] 24.9% and 10.9% | [6] 20.3% and 10.6%

C/C=C(\Br)C(=O)O
inactive: [1] -8.1% and 24.1% | [2] -10.7% and -5.4% | [3] 1.7% and 0.25% | [4] -10.1% and -19.2% | [5] -15.1% and 5.8% | [6] 9.25% and 12.8%

O=C(O)CSc1ccccc1C(=O)O
inactive: [1] -1.35% and -7.9% | [2] -11.9% and -40.9% | [3] 1.6% and -35.4% | [4] -27.9% and 22.3% | [5] 6.15% and -33.8% | [6] -17.9% and -4.25%
